Assay results taken from paper PMC5700166.
Positions count from the first letter of the chain named.

Experiments:
Test in all cases: protein-binding microarray (PBM); PBM: ~300 nM protein, 6 mM HEPES pH 7.8, 80 mM KCl, 0.5 mM EDTA, 0.5 mM EGTA, 6% glycerol, 35 ng/ul poly-dIdC, 1% milk, 1 h, room temperature; Ap Aiptasia and Nv Nematostella (sea anemones) / Co Capsaspora / Aq Amphimedon (sponge) / Dm Drosophila / Hu human; RHD is the Rel homology domain; high values mean tight binding
Details in all cases: dsDNA, one strand shown
[1] = biological target: T1, GST-Ap-NF-kB RHD (Exaiptasia pallida (Aiptasia), UniProt A0A913YAJ5 2-422)
T1 sequence: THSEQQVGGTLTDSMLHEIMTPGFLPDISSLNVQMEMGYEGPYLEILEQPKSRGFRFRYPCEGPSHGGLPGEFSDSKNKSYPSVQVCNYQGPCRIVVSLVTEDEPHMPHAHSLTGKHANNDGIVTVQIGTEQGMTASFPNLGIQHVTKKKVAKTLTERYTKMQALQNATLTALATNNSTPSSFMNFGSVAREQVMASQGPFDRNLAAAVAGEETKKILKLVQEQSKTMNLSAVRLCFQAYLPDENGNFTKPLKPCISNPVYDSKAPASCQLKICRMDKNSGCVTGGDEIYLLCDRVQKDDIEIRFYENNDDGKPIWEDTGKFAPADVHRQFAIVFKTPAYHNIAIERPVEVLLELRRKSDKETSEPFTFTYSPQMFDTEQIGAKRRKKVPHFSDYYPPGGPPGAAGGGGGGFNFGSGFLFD

[2] = biological target: T2, GST-Nv-NF-kB (Cys allele) (Nematostella vectensis, UniProt E5G601 2-411)
T2 sequence: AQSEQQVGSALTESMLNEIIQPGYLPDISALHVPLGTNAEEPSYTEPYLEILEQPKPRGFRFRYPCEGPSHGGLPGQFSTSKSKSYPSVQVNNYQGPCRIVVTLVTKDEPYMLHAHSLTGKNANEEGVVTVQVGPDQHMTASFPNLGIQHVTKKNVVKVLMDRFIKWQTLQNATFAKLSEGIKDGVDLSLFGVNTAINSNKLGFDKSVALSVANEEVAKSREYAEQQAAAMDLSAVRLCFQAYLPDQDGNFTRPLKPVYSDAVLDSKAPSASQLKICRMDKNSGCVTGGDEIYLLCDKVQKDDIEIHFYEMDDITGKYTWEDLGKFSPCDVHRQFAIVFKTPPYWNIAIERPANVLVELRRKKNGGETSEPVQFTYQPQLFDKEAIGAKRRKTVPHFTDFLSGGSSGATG

[3] = biological target: T3, GST-Nv-NF-kB (Ser allele) (Nematostella vectensis, UniProt A7UNT2 2-411)
T3 sequence: T2 sequence with Q21R, C66S, S207N, E215Q, V217A, E225K, A268E, D399E

[4] = biological target: T4, GST-Co-NF-kB (Capsaspora owczarzaki, UniProt F1ARL5 200-546)
T4 sequence: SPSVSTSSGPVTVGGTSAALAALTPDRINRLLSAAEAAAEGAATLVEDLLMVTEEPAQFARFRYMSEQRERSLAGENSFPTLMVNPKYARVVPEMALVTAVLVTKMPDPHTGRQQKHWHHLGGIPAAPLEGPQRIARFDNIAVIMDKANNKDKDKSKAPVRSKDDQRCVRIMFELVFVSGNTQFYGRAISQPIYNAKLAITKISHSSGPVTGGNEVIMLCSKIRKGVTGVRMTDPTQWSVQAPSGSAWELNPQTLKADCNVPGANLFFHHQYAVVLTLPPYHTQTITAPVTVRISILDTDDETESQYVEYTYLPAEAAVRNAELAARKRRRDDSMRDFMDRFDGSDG

[5] = biological target: T5, GST-Dm-Relish (Drosophila melanogaster, UniProt Q94527 99-473)
T5 sequence: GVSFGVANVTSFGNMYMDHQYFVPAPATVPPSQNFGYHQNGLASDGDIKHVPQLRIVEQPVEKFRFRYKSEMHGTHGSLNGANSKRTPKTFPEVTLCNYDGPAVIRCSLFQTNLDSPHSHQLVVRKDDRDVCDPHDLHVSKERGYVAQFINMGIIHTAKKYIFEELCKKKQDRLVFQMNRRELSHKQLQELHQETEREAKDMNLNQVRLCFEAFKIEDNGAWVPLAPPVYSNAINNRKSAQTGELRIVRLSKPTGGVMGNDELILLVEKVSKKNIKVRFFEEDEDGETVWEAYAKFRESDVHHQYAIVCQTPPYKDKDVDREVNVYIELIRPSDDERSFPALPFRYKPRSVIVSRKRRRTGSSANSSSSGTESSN

[6] = biological target: T6, GST-Aq-NF-kB (Amphimedon queenslandica, UniProt A9Y5G7 2-389)
T6 sequence: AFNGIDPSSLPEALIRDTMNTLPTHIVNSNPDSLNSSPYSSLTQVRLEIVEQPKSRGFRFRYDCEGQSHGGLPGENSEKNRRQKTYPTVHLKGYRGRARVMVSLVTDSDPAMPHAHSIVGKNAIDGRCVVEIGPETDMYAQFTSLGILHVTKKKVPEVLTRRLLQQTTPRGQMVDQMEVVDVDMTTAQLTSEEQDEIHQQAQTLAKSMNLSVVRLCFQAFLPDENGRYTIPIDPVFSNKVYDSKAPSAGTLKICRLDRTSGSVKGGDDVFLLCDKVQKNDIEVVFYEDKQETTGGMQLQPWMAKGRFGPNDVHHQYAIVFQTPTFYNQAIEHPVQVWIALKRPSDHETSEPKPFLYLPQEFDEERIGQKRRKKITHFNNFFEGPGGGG

[7] = biological target: GST-Hu-p50 (Homo sapiens, UniProt P19838 7-356)
Sequence of GST-Hu-p50 (P19838 7-356): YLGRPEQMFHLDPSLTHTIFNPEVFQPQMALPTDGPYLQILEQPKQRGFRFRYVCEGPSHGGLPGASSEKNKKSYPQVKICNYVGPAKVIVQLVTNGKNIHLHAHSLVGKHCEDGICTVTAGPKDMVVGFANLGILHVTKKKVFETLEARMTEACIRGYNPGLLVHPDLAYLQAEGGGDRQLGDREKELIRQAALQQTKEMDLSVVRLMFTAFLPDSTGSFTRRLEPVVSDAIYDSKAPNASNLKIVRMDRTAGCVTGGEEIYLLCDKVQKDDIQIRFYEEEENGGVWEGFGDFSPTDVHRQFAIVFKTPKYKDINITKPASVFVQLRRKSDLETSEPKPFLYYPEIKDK

Sequence	binding signal [1] [z-score]	binding signal [2] [z-score]	binding signal [3] [z-score]	binding signal [4] [z-score]	binding signal [5] [z-score]	binding signal [6] [z-score]	binding signal [7] [z-score]
CCGATTAACATCAGGGACTTTTATGATGTTAATCGGGTCTTGATTCGCTTGACGCTGCTG	7.76	9.97	9.79	1.97	8.37	7.89	6.59
CCGATTAACATCAAAAATCCCCCTGATGTTAATCGGGTCTTGATTCGCTTGACGCTGCTG	11.1	11.4	12.8	8.5	10.1	9.28	8.05
CCGATTAACATCAAAAAGTCCCGTGATGTTAATCGGGTCTTGATTCGCTTGACGCTGCTG	7.34	9.76	8.57	2.47	9	8.05	6.44
CCGATTAACATCAAAATTCCCCATGATGTTAATCGGGTCTTGATTCGCTTGACGCTGCTG	8.8	9.9	10.5	7.72	7.31	7.95	6.99
CCGATTAACATCAGGGACTACCCTGATGTTAATCGGGTCTTGATTCGCTTGACGCTGCTG	6.16	5.24	4.07	1.8	7.1	7.57	4.13
CCGATTAACATCAGGGAATTGCATGATGTTAATCGGGTCTTGATTCGCTTGACGCTGCTG	2.48	4.23	4.1	2.6	1.11	3.49	3.1
CCGATTAACATCAGCAATCCCCCTGATGTTAATCGGGTCTTGATTCGCTTGACGCTGCTG	7.85	6.26	6.95	4.31	5.79	5.16	6.73
CCGATTAACATCAGGGGCAGTACTGATGTTAATCGGGTCTTGATTCGCTTGACGCTGCTG	2.61	1.84	1.28	1.64	3.44	4.35	2.94
CCGATTAACATCAGGGGAAACGATGATGTTAATCGGGTCTTGATTCGCTTGACGCTGCTG	4.89	6.2	8.83	6.65	1.87	3.92	4.62
CCGATTAACATCAGGGAATATACTGATGTTAATCGGGTCTTGATTCGCTTGACGCTGCTG	3.5	3.81	4.1	3.18	4.01	4.33	2.3
CCGATTAACATCATTTGGGAAAATGATGTTAATCGGGTCTTGATTCGCTTGACGCTGCTG	1.08	3.26	4.46	2.04	1.08	1.67	2.23
CCGATTAACATCACATTCCCCCCTGATGTTAATCGGGTCTTGATTCGCTTGACGCTGCTG	6.91	6.39	6.97	8.44	4.58	5.7	5.73
CCGATTAACATCAATTCCCACCCTGATGTTAATCGGGTCTTGATTCGCTTGACGCTGCTG	2.43	2.6	2.72	3.21	2.33	2.03	2.02
CCGATTAACATCAGGGGGCAATATGATGTTAATCGGGTCTTGATTCGCTTGACGCTGCTG	3.43	3.24	3.15	4.37	2.2	3.54	3.82
CCGATTAACATCAGGGGGAGGAATGATGTTAATCGGGTCTTGATTCGCTTGACGCTGCTG	5.2	4.58	6.46	7.99	2.99	4.59	4.89
CCGATTAACATCACTATTTCCCCTGATGTTAATCGGGTCTTGATTCGCTTGACGCTGCTG	6.35	7.42	9.8	8.77	3.62	4.85	6.08
CCGATTAACATCATGGGGGGAAATGATGTTAATCGGGTCTTGATTCGCTTGACGCTGCTG	6.36	6.46	7.43	9.84	4.25	5.5	6.02
CCGATTAACATCAGGGAAAAACATGATGTTAATCGGGTCTTGATTCGCTTGACGCTGCTG	3.76	5.03	7.18	5.51	6.52	5.27	4.03
CCGATTAACATCACAGAATCCCCTGATGTTAATCGGGTCTTGATTCGCTTGACGCTGCTG	8.13	8.87	11.1	3.42	7.58	6.21	6.89

Sequence	binding signal [1] [z-score]	binding signal [2] [z-score]	binding signal [3] [z-score]	binding signal [4] [z-score]	binding signal [5] [z-score]	binding signal [6] [z-score]	binding signal [7] [z-score]
CCGATTAACATCAAGGGGAATTCTGATGTTAATCGGGTCTTGATTCGCTTGACGCTGCTG	10.3	11.3	12.1	6.89	8.49	8.42	7.65
CCGATTAACATCAGGAACTCCCATGATGTTAATCGGGTCTTGATTCGCTTGACGCTGCTG	2.86	2.53	1.04	1.08	4.29	3.71	1.95
CCGATTAACATCAGGGGGGTACCTGATGTTAATCGGGTCTTGATTCGCTTGACGCTGCTG	5.8	3.31	3.85	4.86	5.81	5.74	4.26
CCGATTAACATCAAAGTTTCCCCTGATGTTAATCGGGTCTTGATTCGCTTGACGCTGCTG	7.96	9.57	12	10.6	5.37	7.26	6.85
CCGATTAACATCAAGGGGAATCCTGATGTTAATCGGGTCTTGATTCGCTTGACGCTGCTG	9.67	11	10	5.17	9.09	7.69	6.99
CCGATTAACATCAGGGGTTCCCATGATGTTAATCGGGTCTTGATTCGCTTGACGCTGCTG	4.04	2.36	1.37	1.64	10	4.49	2.64
CCGATTAACATCAGGGGGGTAACTGATGTTAATCGGGTCTTGATTCGCTTGACGCTGCTG	5.83	4.16	4.34	6.37	4.31	4.37	4.07
CCGATTAACATCACGGGAAATCCTGATGTTAATCGGGTCTTGATTCGCTTGACGCTGCTG	5.03	6.03	5.29	4.57	6.3	6.18	3.91
CCGATTAACATCACCCACTCCCCTGATGTTAATCGGGTCTTGATTCGCTTGACGCTGCTG	4.11	2.69	3.92	2.82	1.47	3.04	3.03
CCGATTAACATCACACTTTCCCCTGATGTTAATCGGGTCTTGATTCGCTTGACGCTGCTG	6.32	6.92	8.7	7.06	2.75	4.81	5.3
CCGATTAACATCAGGGGATTACATGATGTTAATCGGGTCTTGATTCGCTTGACGCTGCTG	6.52	6.73	8.01	3.12	8	5.64	5.79
CCGATTAACATCAGAGACTTCCCTGATGTTAATCGGGTCTTGATTCGCTTGACGCTGCTG	1.92	2.44	2.19	1.11	1.95	3.32	1.57
CCGATTAACATCAAAATTACCCATGATGTTAATCGGGTCTTGATTCGCTTGACGCTGCTG	2.8	4.69	4.25	2.84	4.11	4.84	4.15
CCGATTAACATCAAGAATCCCCTTGATGTTAATCGGGTCTTGATTCGCTTGACGCTGCTG	7.94	9.47	10.9	2.64	8.39	7.11	7.63
CCGATTAACATCAAATTCCCCCCTGATGTTAATCGGGTCTTGATTCGCTTGACGCTGCTG	8.5	8.77	8.88	10.1	8.4	7.65	6.85
CCGATTAACATCAAAGTATCCCCTGATGTTAATCGGGTCTTGATTCGCTTGACGCTGCTG	6.1	5.64	7.21	5.48	3.47	4.4	4.64
CCGATTAACATCAGGGGATTGTATGATGTTAATCGGGTCTTGATTCGCTTGACGCTGCTG	6.91	7.07	8.67	3.04	4.19	5.12	6.01
CCGATTAACATCAATTTCCCCCCTGATGTTAATCGGGTCTTGATTCGCTTGACGCTGCTG	7.89	7.68	8.79	11.5	6.02	6.64	6.75
CCGATTAACATCAGAAACACCCCTGATGTTAATCGGGTCTTGATTCGCTTGACGCTGCTG	3.57	2.68	2.16	3.34	3.56	3.93	3.61
